HCV inhibitor: inhibitors of hepatitis C virus infection. Potency, µM (series often up to 41.8 µM), most hits filed as inhibitors. AID 651820. Huh7.5.1 HCVcc-Cre infection, luciferase reporter, 44 h. actives 3.4% (n = 340,000)
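Seed cells (1,000/well) for 4 h; treat with compound and infect with HCVcc-Cre, moi about 0.5. Incubate 44 h, then detect luciferase activity.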
AMA1-RON2 inh: disrupts binding of P. falciparum AMA1 to RON2 | AlphaScreen AMA1-biotinylated RON2 peptide binding | Potency, µM (top dose mostly 58.2 µM), usual class: inhibitors | actives 0.2% (n = 360,000) | AID 720542; note: nearly all actives have a fitted effect of over 45% in size
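AMA1 (3D7) with his tag at 25 nM final met compounds first, then biotinylated RON2 peptide at 25 nM; detection used donor plus acceptor beads, 10 µg/mL apiece, read by AlphaScreen after 30 min at room temperature.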
Pf growth 96h: P. falciparum growth inhibition at 96 hour, primary screen for plastid delayed-death inhibitors; Potency, µM (top dose mostly 28.7 µM), hits mostly inhibitors; actives 6.9% (n = 320,000); P. falciparum luciferase reporter growth, 96 h
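Infected RBCs, 2% Hct / 0.05% parasitemia final; luciferase-reporter P. falciparum; cpd 96 h, 37 C, 5% CO2; luciferase detection reagent; luminescence.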
Pf growth 48h: P. falciparum growth inhibition at 48 hours (one generation) | P. falciparum luciferase growth in erythrocytes, 48 h | Potency, µM (highest dose often 28.7 µM), hits mostly inhibitors | actives 5.9% (n = 310,000)
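Here the parasites carry a stable luciferase gene and grow inside erythrocytes in Albumax-based RPMI medium with compound for one erythrocytic cycle. Activity is scored as loss of luminescent signal.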
AmpC inh detg: inhibitors of E. coli AmpC beta-lactamase with detergent; AmpC hydrolysis of nitrocefin, absorbance 480 nm, 0.01% Triton; Potency, µM (series often up to 114 µM), most hits filed as inhibitors; actives 0.041% (n = 370,000); AID 485294; note: nearly all actives have a fitted effect of over 25% in size
Target sequence (P00811 whole entry, looked up): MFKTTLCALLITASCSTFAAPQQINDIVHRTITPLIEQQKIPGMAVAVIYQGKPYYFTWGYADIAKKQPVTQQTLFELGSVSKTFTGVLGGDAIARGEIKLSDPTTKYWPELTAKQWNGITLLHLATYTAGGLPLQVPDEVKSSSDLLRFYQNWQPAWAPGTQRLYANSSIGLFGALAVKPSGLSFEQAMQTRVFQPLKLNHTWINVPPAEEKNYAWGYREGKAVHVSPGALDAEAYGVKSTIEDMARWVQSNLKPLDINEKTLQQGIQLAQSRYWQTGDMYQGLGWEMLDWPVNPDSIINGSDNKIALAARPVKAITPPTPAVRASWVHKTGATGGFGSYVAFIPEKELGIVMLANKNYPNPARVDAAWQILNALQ
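20 mM phosphate pH 7.0 + 0.01% (detergent screen) or 0.0001% Triton X-100; 5.3 nM AmpC reagent; cpd preinc 15 min RT; nitrocefin (800 uM stock) to start; A480 q20 s × 4 min; Activity was normalised to no-enzyme and no-compound control wells.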
AmpC inh no detg: blocks E. coli AmpC beta-lactamase in detergent-free assay; actives 0.52% (n = 330,000); AmpC nitrocefin hydrolysis, absorbance 480 nm, 0.0001% Triton; P00811; Potency, µM (top dose mostly 57.1 µM), usual class: inhibitors; note: nearly all actives have a fitted effect of over 20% in size
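20 mM phosphate pH 7.0 + 0.01% (detergent screen) or 0.0001% Triton X-100; 5.3 nM AmpC reagent; cpd preinc 15 min RT; nitrocefin (800 uM stock) to start; A480 q20 s × 4 min; Activity was normalised to no-enzyme and no-compound control wells.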
Hits are given with their value; n = inactive; u = inconclusive; x = no result given; [ ] = dose if it differs, or a comment. In the library only some 11% were active in any assay of this set; here they are far more common. Calls come from the whole dose curve; as a rule, active = well fitted curve in the direction sought with a large enough effect; inconclusive = small, poorly fitted or top-dose-only effect, or another doubt; inactive = no such curve, though single readings can be large; an effect the other way counts as inactive or inconclusive.

SMILES | HCV inhibitor | AMA1-RON2 inh | Pf growth 96h | Pf growth 48h | AmpC inh detg | AmpC inh no detg
CCOCCCNC(=O)c1c(N)n(-c2ccc3c(c2)OCO3)c2nc3ccccc3nc12 | n | n | u | u | n | n
CCN(CCCNC(=O)c1nn(-c2ccc(OC)cc2)c(=O)c2c1c1ccccc1n2C)c1ccccc1 | x | x | x | x | n | x
CCOC(=O)c1c(-c2ccc(OC)cc2)csc1NC(=O)CSc1ccccc1 | u | n | 13µM | x | n | n
COc1ccc(CCn2c(=N)c(S(=O)(=O)c3ccccc3)cc3c(=O)n4ccccc4nc32)cc1 | n | n | u | u | n | n
Cc1ccc(C)c(NC(=O)CSc2nc(=O)n(Cc3ccncc3)c3c2CCC3)c1 | x | x | x | x | n | x
CCCNC(=O)c1c(N)n(-c2cc(OC)cc(OC)c2)c2nc3ccccc3nc12 | u | n | 10µM | u | n | n
O=C(Nc1ccccc1NC(=O)c1ccco1)c1ccco1 | n | n | x | n | n | n
CCOc1ccccc1NC(=O)Cn1cnc2c1c(=O)n(C)c(=O)n2C | x | x | x | x | n | x
Cc1cc2c(c(=O)n1Cc1ccccc1)C1O[C@](c3ccsc3)(Cc3ccccc31)O2 | x | x | u | 1.2µM | u | n[11.4 µM]
Cc1ccc(S(=O)(=O)N(C)c2ccc(C(=O)NCCc3ccccc3)cc2)cc1 | x | n | 10µM | u | n | n
Cn1c(=O)[nH]c(=O)c2c1nc(N1CCCC1)n2CCCSc1nnnn1-c1ccccc1 | n | n | 6.57µM | u | n | n
O=C1CCCC2=C1C1c3ccccc3C(=O)N1c1ccc(C(=O)c3ccccc3)cc1N2 (stereo unspecified) | u | n | n | 2.3µM | u | n
COCCCNC(=O)c1c(N)n(-c2ccc3c(c2)OCO3)c2nc3ccccc3nc12 | u | n | n | 6.6µM | n | n
Cc1ccc(-n2nnnc2SCC(=O)Nc2ccccc2N2CCCCC2)cc1C | 10µM | n | u | 2.3µM | n | n
COC(=O)C1=C(c2ccccc2OCc2ccccc2)C[C@@H]2CC[C@H]1N2C(=O)NCc1ccccc1 | u | n | 4.1µM | 10µM | n | n
CC(=O)c1ccc(N2C(=O)N(Cc3cc(C)ccc3C)c3ccccc3S2(=O)=O)cc1 | x | x | x | x | n | x
CCCC(=O)Nc1nnc(-c2ccco2)s1 | n | n | 13µM | n | n | n
Cc1nc2sc(C(N)=O)c(N)c2c2c1CCCC2 | n | n | n | n | n | n
Nc1nc(SCc2ccc([N+](=O)[O-])cc2)nc2nc3c(cc12)CCCC3 | u | n | 1.5µM | u | u | n
CCOc1c(Cl)cc(CNC(C)(C)CC(C)(C)C)cc1OC | u | n | x | 10µM | u | n
Cc1c(C)c2c(c(C)c1O)CCC(C)(COc1ccc(CC3SC(=O)NC3=O)cc1)O2 (stereo unspecified) | x | x | 6µM | u | x | x
CC(=O)c1ccc(N2CCN(S(=O)(=O)c3ccc(-c4cc(C(F)(F)F)on4)s3)CC2)cc1 | x | x | x | x | n | x
Cc1ccsc1CNC12CC3CC(CC(C3)C1)C2 | n | n | 0.83µM | n | n | n
Cc1nc(N2CCN(Cc3ccccc3)CC2)c(C#N)c2c1COC(C)(C)C2 | 11µM | n | u | n | n | n
COc1ccc(N(CC(=O)N2CCN(c3ccccc3F)CC2)S(=O)(=O)c2c(C)noc2C)cc1 | n | n | 5.86µM | n | n | n
SMILES | HCV inhibitor | AMA1-RON2 inh | Pf growth 96h | Pf growth 48h | AmpC inh detg | AmpC inh no detg
COc1cc(Br)c(C(C)NC(=O)c2ccc(C)cc2)cc1OC (stereo unspecified) | u | n | u | n | n | n
Cc1ccc(C(=O)c2nc(C(=O)NCCO)nc3ccccc23)cc1 | n | n | u | u | n | n
O=C(NCCSCc1c(F)cccc1Cl)C1CCN(S(=O)(=O)Cc2ccccc2)CC1 | x | x | x | x | n | x
CCN(CC)S(=O)(=O)c1ccc2c(c1)N(CC(=O)N1CCN(c3cccc(OC)c3)CC1)C(=O)CO2 | x | x | x | x | n | x
c1ccc(OCCCCn2cnc3ccccc32)cc1 | u | n | n | n | n | n
CN(C)c1cccc(C(=O)Nc2cc(C(F)(F)F)ccc2-n2cnc3ccccc32)c1 | n | n | u | 11.7µM | n | n
COC(=O)c1sc2cccc(F)c2c1S(=O)(=O)Nc1cc(OC)cc(OC)c1 | x | x | x | x | n | x
FC(F)(F)c1ccc(Sc2nnc(-c3cccs3)n2CC2CCCO2)nc1 (stereo unspecified) | n | n | x | n | n | n
O=C1CCN(CCc2ccccc2)CCN1[C@H](CO)Cc1ccccc1 | 2.2µM | n | u | n | u | n
CS(=O)(=O)N(CC(=O)N1CCN(c2ccccc2)CC1)c1cc(C(F)(F)F)ccc1Cl | n | n | x | n | n | n
O=C1CC(c2ccco2)CC2=C1C1c3ccccc3C(=O)N1c1ccccc1N2 (stereo unspecified) | u | n | n | u | n | n
CCOC(=O)c1cnc2ccc(OCC)cc2c1N1CCN(c2cccc(Cl)c2)CC1 | x | x | x | x | n | x
CCOC(=O)C1CCN(C(=O)CSc2n[nH]c(-c3ccccc3Cl)n2)CC1 | x | x | x | x | n | x
COc1ccccc1NC(=O)C(=O)NCCC1CCCCN1S(=O)(=O)c1ccccc1 (stereo unspecified) | u | n | n | u | n | n
O=C(Nc1ccccc1)c1ccc(N2CCN(c3ccccn3)CC2)c(S(=O)(=O)N2CCOCC2)c1 | n | n | 3.7µM | x | n | n
CN(C)C1C(=O)C(C(N)=O)=C(O)C2(O)C(=O)C3=C(O)c4c(O)cccc4C(C)(O)C3CC12 (stereo unspecified) | n | n | 0.928µM | u | u | n
Cc1cccc(OCC(=O)Nc2cccc(C(=O)OCc3cc(=O)n4nc(C(C)C)sc4n3)c2)c1 | x | x | x | x | n | x
O=C(c1ccc2c(c1)N(Cc1ccc(F)cc1)C(=O)c1ccccc1S2(=O)=O)N1CCC(Cc2ccccc2)CC1 | x | x | x | x | n | x
c1cc(CNCCc2ccc3c(c2)OCO3)ccn1 | n | u | 12µM | n | u | n
CC(=O)N(c1ccc(Cl)cc1)c1c[nH]c2ccccc12 | n | n | 6.6µM | 12µM | u | n
Cc1ccc(OCCn2cc(C#N)c3ccccc32)cc1 | u | n | u | 8.3µM | n | n
CN1[C@@H]2CC(OC(=O)[C@@H](CO)c3ccccc3)C[C@@H]1[C@H]1O[C@H]12 (stereo partly specified) | x | x | u | n | x | x
O=C(CSc1n[nH]c(-c2ccccn2)n1)Nc1cccc(Cl)c1 | 10µM | n | u | u | n | n
CCCNC(=O)c1cccc(S(=O)(=O)N2CC3(C)CC2CC(C)(C)C3)c1 (stereo unspecified) | n | n | 13.1µM | u | u | n
c1ccc2c(c1)ncn2CCCOc1ccc2c(c1)CCC2 | u | n | 13µM | x | n | n
COc1cccc(-c2sc3ccc(OC)cc3c2C#CCC(C)O)c1 (stereo unspecified) | u | n | u | u | n | n

Compound activity from PubChem BioAssay.
